About 15 (0.007%) of roughly 200,000 compounds were called active. The sample holds actives, similar compounds and a random draw of the others, so the mix is not that of the screen. A number with no mark means an inactive call. No stated cut-off is given here; in the data, active means displacement above about 50%; inactive means the rest.
What follows are compounds tested against E3 ubiquitin-protein ligase XIAP (Homo sapiens) (UniProt P98170) (assay: small molecules displacing peptide from XIAP – biochemical, IAP family, fluorescence polarization (AID 1018)). Settings: XIAP BIR domain, at 20 µM, hits give high values.
Chain of E3 ubiquitin-protein ligase XIAP (Homo sapiens) (P98170 whole entry, looked up, the tested form may be a part): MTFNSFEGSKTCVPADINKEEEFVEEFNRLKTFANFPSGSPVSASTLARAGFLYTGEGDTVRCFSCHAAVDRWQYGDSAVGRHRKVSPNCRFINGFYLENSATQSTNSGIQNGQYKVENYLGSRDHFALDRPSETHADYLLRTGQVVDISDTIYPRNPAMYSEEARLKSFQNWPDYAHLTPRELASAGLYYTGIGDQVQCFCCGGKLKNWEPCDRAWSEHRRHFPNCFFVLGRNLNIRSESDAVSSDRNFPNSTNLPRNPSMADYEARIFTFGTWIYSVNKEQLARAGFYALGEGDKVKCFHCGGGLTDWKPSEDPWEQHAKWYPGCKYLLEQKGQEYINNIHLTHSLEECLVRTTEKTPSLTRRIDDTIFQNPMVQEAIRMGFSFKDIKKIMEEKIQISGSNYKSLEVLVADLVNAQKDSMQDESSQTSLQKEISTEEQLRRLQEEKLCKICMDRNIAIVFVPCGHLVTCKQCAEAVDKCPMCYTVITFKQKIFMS

Structure (SMILES) | displacement
CCN(CC)S(=O)(=O)c1ccc(C)c(NC(=O)COC(=O)CNC(=O)c2ccc(C(C)(C)C)cc2)c1 | -10.4%
COc1ccccc1NCCC#N | -1.4%
CCOC(=O)c1c(-c2ccc(C)o2)csc1NC(=O)CSc1nnnn1-c1ccccc1 | -8.2%
Cc1cccc2cc(COC(=O)C(C)C)c(=O)[nH]c12 | -4.3%
Cc1[nH]n(-c2ccc([N+](=O)[O-])cc2)c(=O)c1C=NCCN1CCN(C(=O)c2ccccc2)CC1 | -2.6%
O=C(CNC(=O)c1ccc(N2C(=O)c3ccccc3C2=O)cc1)OCC(=O)c1ccccc1 | -3.8%
C[N+]1(CC(=O)OCCCc2ccccc2)CCCC1 | -9.6%
O=C(OCCC1Oc2cccnc2NC1=O)c1ccc(F)cc1 (configuration not stated) | -2.6%
Cc1nc(NCc2ccc3c(c2)OCO3)c2nnn(Cc3ccccc3)c2n1 | -8.1%
Cc1cc(F)ccc1N1CCC(N2CCN(C(C)C)C(CCO)C2)CC1 (configuration not stated) | -1.1%
CC(C)(C)C1=C(C#N)C(c2ccncc2)C(C#N)=C(N)O1 (configuration not stated) | -0.4%
Cc1ccc(NC(=O)c2ccc(-n3cncn3)c([N+](=O)[O-])c2)cc1 | -3.6%
COc1ccc(-c2nc(CC(=O)O)cs2)cc1OC | -0.6%
O=C(O)CCCc1nc(-c2ccc(Cl)cc2)no1 | 70.8% (active)
O=C(CN1CCOCC1)N1CCN(S(=O)(=O)c2ccccc2)C1c1ccccc1 (configuration not stated) | -3.4%
CC(=O)NC1C(=O)N(CCc2ccccc2)c2ccccc21 (configuration not stated) | 1.5%
CCC(Oc1ccccc1)C(=O)N1CC(C)CC(C)C1 (configuration not stated) | 2.4%
COC(=O)c1cn(NC(=O)c2ccc3c(c2)OCO3)c(=O)c2ccccc12 | -3.5%
O=C1NC2=C(CCc3ccccc32)C(c2ccccc2)N1 (configuration not stated) | -5.4%
Cc1ccc(Sc2nc(C)cc(C)c2S(C)(=O)=O)cc1 | -4.9%
Cc1ccc(Cn2nnc3c(=O)[nH]c(C4CCN(S(=O)(=O)c5ccccc5)CC4)nc32)cc1 | -5.4%
CCOC(=O)/C=C/S(=O)(=O)c1ccc(NC(C)=O)cc1 | -2.6%
CS(=O)(=O)N(CC(=O)Nc1ccc2c(c1)OCO2)c1ccccc1 | 0.9%
COc1ccc(N(CC(=O)NCCSC2CCCCC2)S(C)(=O)=O)c(OC)c1 | -4.6%
Cc1ccc(N2N=C(c3ccc(Br)cc3)CCC2=O)cc1 | -4.4%
O=C(O)[C@H](Cc1ccccc1)N1Cc2ccccc2C1=O | 2.3%
C=C(C)C1Cc2c(C)nn(-c3cccc4ccccc34)c2C1 (configuration not stated) | -4.8%

Source: PubChem BioAssay AID1018 (Sanford-Burnham Center for Chemical Genomics, 2008)
